An excerpt weighted towards active compounds, which were near 11% of everything screened.
JMJD2A Tudor = inhibitors of human JMJD2A Tudor domain | O75164 | Potency, µM (doses to about 114 µM), inactives show at the highest dose activity change, negative = inhibition, hits mostly inhibitors | AlphaScreen JMJD2A-Tudor / H3K4me3 peptide binding | 4.4% of 390,000 active | AID 504339; further: on the % scale 0 is the no-effect control and ±100 the full control effect; nearly all actives have a fitted effect of over 50% in size
Target sequence (O75164 whole entry, looked up, the tested form may be a part): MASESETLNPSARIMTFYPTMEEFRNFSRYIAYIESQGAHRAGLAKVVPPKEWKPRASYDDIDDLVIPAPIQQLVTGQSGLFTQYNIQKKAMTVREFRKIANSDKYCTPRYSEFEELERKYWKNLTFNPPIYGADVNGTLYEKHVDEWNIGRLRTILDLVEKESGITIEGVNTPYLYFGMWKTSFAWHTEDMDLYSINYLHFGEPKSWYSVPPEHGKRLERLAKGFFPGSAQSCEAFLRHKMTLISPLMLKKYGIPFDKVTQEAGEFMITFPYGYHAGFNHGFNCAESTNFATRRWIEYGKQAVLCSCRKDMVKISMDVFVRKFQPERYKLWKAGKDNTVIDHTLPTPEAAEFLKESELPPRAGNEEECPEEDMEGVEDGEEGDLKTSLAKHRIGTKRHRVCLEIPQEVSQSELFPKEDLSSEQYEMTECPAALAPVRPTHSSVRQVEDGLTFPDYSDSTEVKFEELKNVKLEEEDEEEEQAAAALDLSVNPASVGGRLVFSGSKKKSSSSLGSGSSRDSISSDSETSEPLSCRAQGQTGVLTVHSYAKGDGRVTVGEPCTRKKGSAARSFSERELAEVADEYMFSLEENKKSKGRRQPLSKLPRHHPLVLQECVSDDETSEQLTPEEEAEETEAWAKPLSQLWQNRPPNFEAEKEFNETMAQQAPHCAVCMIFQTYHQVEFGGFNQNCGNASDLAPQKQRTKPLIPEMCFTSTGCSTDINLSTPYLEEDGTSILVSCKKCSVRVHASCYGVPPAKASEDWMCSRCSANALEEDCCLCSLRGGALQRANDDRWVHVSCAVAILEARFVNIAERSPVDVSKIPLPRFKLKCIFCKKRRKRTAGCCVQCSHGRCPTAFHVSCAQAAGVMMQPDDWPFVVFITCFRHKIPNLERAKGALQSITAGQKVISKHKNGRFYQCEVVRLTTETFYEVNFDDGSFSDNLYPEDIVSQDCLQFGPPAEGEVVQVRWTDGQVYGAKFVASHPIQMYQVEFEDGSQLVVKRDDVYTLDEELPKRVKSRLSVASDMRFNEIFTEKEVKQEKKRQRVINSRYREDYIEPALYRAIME
PLK1 PBD inh = inhibitors of human PLK1 polo-box domain binding; Plk1 PBD binding of FITC phosphopeptide, fluorescence polarization; Potency, µM, inactives show max response, negative = inhibition, actives largely listed as inhibitors; 2.8% of 360,000 active; further: series mostly up to about 57 µM; on the % scale 0 is the no-effect control and ±100 the full control effect; nearly all actives have a fitted effect of over 65% in size
BAZ2B inh = inhibitors of human BAZ2B bromodomain; AID 504333; 4.4% of 360,000 active; AlphaScreen BAZ2B-H3K14Ac peptide displacement; Q9UIF8; Potency, µM (titrated, usually from 114 µM), for the others: at the top dose activity change, negative = inhibition, usual class: inhibitors; further: on the % scale 0 is the no-effect control and ±100 the full control effect; nearly all actives have a fitted effect of over 60% in size
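In this displacement format the biotinylated H3(5-23) peptide acetylated at Lys14 serves as ligand at 50 nM, with BAZ2B at 50 nM in PBS pH 7.4 containing 0.01% Tween-20. Donor and acceptor beads are 10 ug/mL final.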
VDR inhibitor = inhibitors of human vitamin D receptor. P11473. 0.93% of 400,000 active. VDR-SRC2-3 peptide fluorescence polarization, 2 h. Potency, µM, without a hit: max response, negative = inhibition, most hits filed as inhibitors; further: on the % scale 0 is the no-effect control and ±100 the full control effect
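Compounds are added to VDR with labelled SRC2-3 coactivator peptide and held 2 h at room temperature. Inhibition of the VDR–peptide interaction is then read as a change in fluorescence polarization.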
G9a inh = G9a (human) methyltransferase inhibition; Q96KQ7; G9a H3K9 monomethylation, AlphaScreen, 2 h; Potency, µM (doses to about 102 µM), for the others: at the top dose activity, negative = inhibition, most hits filed as inhibitors; 8.8% of 350,000 active; further: on the % scale 0 is the no-effect control and ±100 the full control effect; nearly all actives have a fitted effect of over 75% in size
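AlphaScreen read-out: biotin-H3K9 peptide (500 nM) methylation by 20 nM enzyme with 20 uM SAM, 2 h at room temperature after 15 min compound preincubation; anti-monomethyl H3K9 antibody plus donor/acceptor beads, 10 min dark.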
HP1b chromo inh = inhibitors of HP1-beta chromodomain binding to methylated histone tails; P83916; AlphaScreen HP1-beta / biotin-H3K9me3 peptide binding; 0.56% of 390,000 active; Potency, µM (top dose mostly 114 µM), inactives show at the top dose activity change, negative = inhibition, most hits filed as inhibitors; further: nearly all actives have a fitted effect of over 70% in size
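Compound inhibition of the preformed complex between 50 nM HP1-beta and 50 nM biotinylated H3K9me3 peptide was read by AlphaScreen. Buffer was PBS pH 7.4 with 0.01% Tween-20. Incubations ran 30 min at room temperature, with 10 ug/mL donor/acceptor beads.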
Numbers without * were called inactive; ? = inconclusive; / = no result given; [ ] = remark or other dose. The call rests on the fitted dose curve; in most records, active means well fitted curve in the direction sought with a large enough effect; inconclusive means small, poorly fitted or top-dose-only effect, or another doubt; inactive means no such curve, though single readings can be large; an effect the other way counts as inactive or inconclusive. Potency means the concentration at half of the fitted maximal effect.

SMILES	JMJD2A Tudor	PLK1 PBD inh	BAZ2B inh	VDR inhibitor	G9a inh	HP1b chromo inh
CCN(CC)c1ccc(/C=N/n2c(=S)[nH]nc(C)c2=O)cc1	-27%	-10%	-4%	-11%	-42%	7%
O=C(CSc1nc2cccnc2n1Cc1ccccc1)N1CCCC1	32µM*	30µM*	-3%	?	20%	?
O=C(O)C1Nc2c(C(=O)N3CCOCC3)cccc2C2C=CCC12 (stereo not drawn)	11µM*	12µM*	20µM*	?	8.9µM*	40µM*
CN(C)C(=S)Nc1cccc(-c2n[nH]c(=S)o2)c1	?	-21%	-22%	-8%	22µM*	0%
CC(NC(=O)c1cn(C(C)c2ccccc2F)nn1)c1ccncc1 (stereo not drawn)	-9%	?	-30%	7%	8%	19%
O=C(Nc1ccc(S(=O)(=O)Nc2cnc3ccccc3n2)cc1)c1ccccc1Br	-12%	-5%	-5%	-4%	1%[59 µM]	2%
O=C(CCc1ccc(Oc2cc([N+](=O)[O-])cc([N+](=O)[O-])c2)cc1)Nc1cccc(Cl)c1	-29%	-12%	?	-8%	8.9µM*	?
COc1ccccc1-c1sc2cc3c(cc2c1C#CC1(O)CCCCC1)OCO3	-25%	-2%	79µM*	-17%	4%[0.501 µM]	62%
CCOc1ccc(NC(=O)c2c(NCc3ccc(C)o3)sc3c2CCC(C)C3)cc1 (stereo not drawn)	?	/	-33%	-8%	?	-20%
Cc1ccc2occ(CC(=O)N3CCN(c4cccc(Cl)c4)CC3)c2c1	-11%	/	-5%	-3%	7%[59 µM]	3%
CCOc1ccc(-n2c(SCc3ccccc3)nc3c([nH]c4ccccc43)c2=O)cc1	?	/	-1%	3%	-5%[59 µM]	19%[57 µM]
COc1ccc(NC(=O)Cn2c(=O)n(Cc3ccccc3Cl)c(=O)c3cc(OC)c(OC)cc32)cc1OC	-14%	/	-1%	-5%	4%[59 µM]	11%
CC(C)c1ccc(-c2c(C#N)c(N)nc3c2CCCCC3)cc1	-17%	-5%	4%	-5%	1.8µM*	42%
CC(=O)Nc1ccc(S(=O)(=O)NCC(=O)OC(C)c2ccccc2Cl)cc1 (stereo not drawn)	-10%	-1%	-22%	20%	3%[59 µM]	3%
O=C(c1ccncc1)N1CCC[C@@]2(CCN(c3ccncc3)C2)C1	/	/	/	7%	2%[12.7 µM]	/
Cc1cccc(Oc2nc3c(c(=O)n(C)c(=O)n3C)n2C)c1C	-10%	/	-2%	6%	12%[59 µM]	34%
CCOc1ccc(N(CC(=O)O)S(=O)(=O)c2cccnc2)cc1	-16%	-10%	5%	-10%	79µM*	46%
O=C(CSc1nnc(-c2ccccc2)n1Cc1ccco1)NCc1ccc2c(c1)OCO2	-30%	-16%	1%	-1%	45µM*	15%
C=CCn1c(SCC(C)=O)nc2scc(-c3ccc(C)o3)c2c1=O	?	-3%	6%	-12%	45µM*	20%
COc1cc(C2c3c([nH]c(=O)[nH]c3=O)Nc3ccc4ccccc4c32)ccc1O (stereo not drawn)	?	?	?	5%	50µM*	?
CSc1nnc(C2CCN(CC(=O)Nc3ccccc3N3CCOCC3)CC2)n1C	-6%	1%	-2%	-6%	-6%	8%
COc1ccc(/C=N/Nc2nc(N3CCCC3)nc(N3CCCC3)n2)cc1O	-19%	-1%	9%	17%	3.5µM*	30%
Cc1ccc(NC(=O)c2cccc3ccccc23)cc1	1%	-1%	2%	-6%	16%	39%
O=C(Nc1ccc2nc(SCCOc3ccccc3Cl)sc2c1)c1cccs1	3%	/	-16%	14%	6%[59 µM]	58%
CCOC(=O)c1sc2nc3c(cc2c1N)COC(C)(CC)C3 (stereo not drawn)	18%	-5%	17%	13%	68%[12.7 µM]	93%
SMILES	JMJD2A Tudor	PLK1 PBD inh	BAZ2B inh	VDR inhibitor	G9a inh	HP1b chromo inh
COC(=O)c1c(-c2cccs2)csc1NC(=O)c1ccc(C(C)C)cc1	0%	/	-1%	?	2.8µM*	-12%
COc1ccc(N2CCN(C(=O)C(Cc3ccccc3)NC(=O)c3ccccc3)CC2)cc1 (stereo not drawn)	?	2%	/	-8%	/	-3%[57 µM]
COc1ccc(NC(=O)CSc2nc(N)c(C#N)cc2C#N)cc1	-8%	-21%	-2%	-3%	?	17%
CCN(CCO)c1ccc(NC(=S)Nc2cccc(S(=O)(=O)N(C)C)c2)cc1	-9%[11.4 µM]	27µM*	?	?	?	-18%
COc1cccc2c1CCC1=CC(=O)CC[C@@]12C	/	/	/	-3%	-2%[2.33 µM]	/
O=C(C1CCCN(Cc2cccnc2)C1)N1CCCCC1 (stereo not drawn)	?	-2%	22µM*	15%	4µM*	?
c1ccc(C2=Nn3c(nnc3-c3n[nH]c4c3CCC4)SC2)cc1	?	-28%	-27%	-12%	?	56%
COc1cc(C(=S)N2CCC(Cc3ccccc3)CC2)ccc1OCC(N)=O	-23%	-3%	-32%	21%	-12%[2.33 µM]	24%
COc1cc(SC#N)ccc1N=Cc1c(C)[nH]n(-c2ccc(C)c(C)c2)c1=O	-19%	?	-2%	?	10µM*	-8%
Cc1nc2c(O)cccc2cc1CO	4.5µM*	0%	-37%	-8%	10µM*	6%
COc1ccc(NC(=S)NNc2ccc([N+](=O)[O-])cc2S(=O)(=O)Nc2ccc(C)cc2C)cc1	32µM*	27µM*	25µM*	45µM*	10µM*	?
CC(=O)N1N=C(N)SC1(C)C	3%	?	5%	-9%	?	9%
COCC1CCCCN1C(=O)c1ccc(OC2CCN(Cc3ccccn3)CC2)cc1 (stereo not drawn)	25µM*	-2%	-38%	20%	3%	18%
CSc1nc(-c2ccccc2)nc(N)c1C(C)=O	/	/	-3%	/	?	/
O=C(N/N=C/c1ccccn1)c1sc2ccccc2c1Cl	?	-13%	40µM*	-12%	/	91%
CCC(=O)OCc1cc(=O)n2nc(C3CC3)sc2n1	-20%	/	-12%	10%	0%[59 µM]	32%

High-throughput results from PubChem BioAssay.
